Data on 15 molecules can be found in PubChem BioAssay (NCATS).

One test concerns Es-2. The experiment in a line: Primary qHTS to identify gynecologic anti-cancer compounds using libraries of approved drugs and bioactive compounds (AID 1345084). Also: nearly all actives have a fitted effect of over 55% in size. The note with it: Gynecologic cancer cell panel viability, ATPlite luminescence, 48 h; series mostly up to 57.5 µM. In short, it runs like this: (§1)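 Luminescence from the ATPlite ATP-monitoring reagent indicates viable cell number; lower signal means cytotoxicity. Cells received compound 16 h after seeding and were exposed for 48 h across five concentrations.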

For the next test, the system named is HeLa. Described as above. The note with it: Gynecologic cancer cell panel viability, ATPlite luminescence, 48 h; series mostly up to 57.5 µM. In short, it runs like this:
as §1
(Cellular ATP, detected with luciferase, serves as a proxy for viable cell number.)

A further test concerns Hek293T. Described as above. The note with it: Gynecologic cancer cell panel viability, ATPlite luminescence, 48 h, control line for the selectivity index; series mostly up to 57.5 µM. The essentials: as §1
The subject of the next test is JEG-3. The test is described as above. The conditions noted are these: Gynecologic cancer cell panel viability, ATPlite luminescence, 48 h; series mostly up to 57.5 µM. The essentials:
as §1

The next test has as its system OV90. Described as above. The note with it: Gynecologic cancer cell panel viability, ATPlite luminescence, 48 h; series mostly up to 57.5 µM. In short, it runs like this:
as §1

The test system of the next test is PA-1. The test is described as above. The conditions noted are these: Gynecologic cancer cell panel viability, ATPlite luminescence, 48 h; series mostly up to 57.5 µM. In short, it runs like this:
as §1

The test system of a further test is SKOV3. The description is as above. The conditions noted are these: Gynecologic cancer cell panel viability, ATPlite luminescence, 48 h; series mostly up to 57.5 µM. The essentials: as §1
A further test relates to Tov-21-G. The test is described as above. The note with it: Gynecologic cancer cell panel viability, ATPlite luminescence, 48 h; series mostly up to 57.5 µM. The essentials: as §1
The subject of another test is Tov112D. Described as above. The note with it: Gynecologic cancer cell panel viability, ATPlite luminescence, 48 h; series mostly up to 57.5 µM. In short, it runs like this:
as §1

A short description of test [1]: Drug repurposing screens with cells derived from glioblastoma tumor samples (AID 1345199). Also: nearly all actives have a fitted effect of over 40% in size. Also: potency is read from the fitted curve at half-maximal effect. The note with it: GBM patient neurospheres viability, ATP luminescence, 48 h. In short, it runs like this:
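Primary testing used CD133+ neurospheres from four GBM patients, seven concentrations, 48 h exposure and ATP-based viability; confirmation added three slower-growing patient lines.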

Setting [2] is: at 45.9 µM (top of the series), tumour line B.
[3] abbreviates: at 45.9 µM (top of the series), tumour line D.
The mark [4] stands for this setting: at 46.1 µM (top of the series), tumour line C.
[5] abbreviates: at 20 µM (top of the series), tumour line C.
[6] abbreviates: at 21.2 µM (top of the series), tumour line B.
Setting [7] is: at 21.2 µM (top of the series), tumour line D.

Structures are written as SMILES. Inconclusive results are not listed. Unmarked numbers belong to inactive results. The source made the active and inactive calls. Calls follow the shape of the dose curve; as a rule, active = well fitted curve in the direction sought with a large enough effect; inconclusive = small, poorly fitted or top-dose-only effect, or another doubt; inactive = no such curve, though single readings can be large; an effect the other way counts as inactive or inconclusive.
% is scaled to controls: 0 for no effect and ±100 for the full control effect.

In the case of `CCOC(=O)c1c(C)n(C)c2ccc(O)cc12`, the Potency entry with Es-2, in the test with HeLa, in the test on Hek293T, in the test with JEG-3, in the test with OV90 and in the test with PA-1 was “inactive” throughout. Also, the Potency entry in the test with SKOV3, in the test on Tov-21-G and in the test on Tov112D was “inactive” throughout. Also, the values for the activity, negative = cell killing in test [1] (setting [2]) and in test [1] (setting [3]) were -14.1% and -23.4%, respectively.
With `Clc1ccc(C(Cn2ccnc2)OCc2ccc(Sc3ccccc3)cc2)c(Cl)c1` (stereo not given), the Potency result in the test on Es-2, with HeLa, in the test with Hek293T, with JEG-3, in the test with OV90 and with PA-1 was “inactive” each time. For the same molecule, the Potency entry in the test on SKOV3, in the test on Tov-21-G and with Tov112D was “inactive” each time.
`COc1ccc(C2(C#N)CCC(C(=O)O)CC2)cc1OC1CCCC1` (stereo not given): the Potency entry with Es-2, in the test on HeLa, in the test on Hek293T, in the test on JEG-3, with OV90 and in the test on PA-1 was “inactive” each time. Besides, the Potency entry in the test with SKOV3, in the test with Tov-21-G and in the test on Tov112D was “inactive” in each case. The activity, negative = cell killing in test [1] (setting [2]) was -12.3%; in [1] (setting [3]), -10.6%; in test [1] (setting [4]) it was -18.3%.
For `O=C(OC1C[C@H]2CC[C@@H](C1)[N+]21CCCC1)C(O)(c1ccccc1)c1ccccc1` (stereo not given in full), the Potency entry with Es-2, in the test with HeLa, in the test with Hek293T, in the test with JEG-3, with OV90 and in the test with PA-1 was “inactive” each time. In addition, the Potency result in the test with SKOV3, with Tov-21-G and in the test on Tov112D was “inactive” each time. In addition, the activity, negative = cell killing in test [1] (setting [2]) was -3.76%; in test [1] (setting [3]), -11.8%; in [1] (setting [4]) it was -2.11%.
Turning to `C=C(c1ccc(C(=O)O)cc1)c1cc2c(cc1C)C(C)(C)CCC2(C)C`, the Potency entry in the test on Es-2, in the test on HeLa, with Hek293T, with JEG-3, with OV90 and in the test with PA-1 was “inactive” throughout. Moreover, the Potency entry in the test on SKOV3, with Tov-21-G and with Tov112D was “inactive” each time.
For `Cc1cc2cc3c(C)cc(=O)oc3c(C)c2o1`, the Potency entry in the test on Es-2, in the test with HeLa, in the test on Hek293T, with JEG-3, in the test with OV90 and in the test on PA-1 was “inactive” in each case. Further, the Potency result in the test with SKOV3, in the test on Tov-21-G and in the test with Tov112D was “inactive” in each case. The results for the activity, negative = cell killing in test [1] (setting [5]), in test [1] (setting [6]) and in test [1] (setting [7]) were -6.21%, -13.8% and -30.4%, respectively.
Turning to `Cc1c(OCC(F)(F)F)ccnc1CS(=O)c1nc2ccccc2[nH]1` (stereo not given), the Potency entry with Es-2, with HeLa, with Hek293T, in the test with JEG-3, with OV90 and in the test on PA-1 was “inactive” each time. Moreover, the Potency entry in the test with SKOV3, in the test with Tov-21-G and in the test on Tov112D was “inactive” throughout. The activity, negative = cell killing in [1] (setting [2]) is -26%. Moreover, in [1] (tumour line A), the Potency was 10 µM (active).
In the case of `COc1c(O)cc2c(c1O)[C@@H]1O[C@H](CO)[C@@H](O)[C@H](O)[C@H]1OC2=O`, the Potency entry in the test on Es-2, in the test with HeLa, in the test with Hek293T, in the test with JEG-3, in the test with OV90 and in the test on PA-1 was “inactive” throughout. Further, the Potency result with SKOV3, in the test with Tov-21-G and in the test with Tov112D was “inactive” throughout. The activity, negative = cell killing was -10.5% in test [1] (setting [5]), -10.4% in test [1] (setting [6]) and -25.7% in test [1] (setting [7]).
On to `CN(c1nccc(=O)[nH]1)C1CCN(c2nc3ccccc3n2Cc2ccc(F)cc2)CC1`, for which the Potency entry with Es-2, in the test on HeLa, in the test with Hek293T, in the test on JEG-3, in the test with OV90 and in the test with PA-1 was “inactive” each time. The Potency entry in the test on SKOV3, in the test on Tov-21-G and with Tov112D was “inactive” in each case. Also, the activity, negative = cell killing was -7.08% in test [1] (setting [2]), -20% in [1] (setting [3]) and -6.39% in test [1] (setting [4]).
Take `COc1ccc2cc([C@H](C)C(=O)O)ccc2c1`: the Potency result in the test on Es-2, with HeLa, in the test on Hek293T, in the test with JEG-3, in the test with OV90 and in the test with PA-1 was “inactive” in each case. Moreover, the Potency entry in the test with SKOV3, in the test on Tov-21-G and in the test on Tov112D was “inactive” throughout. The activity, negative = cell killing in test [1] (setting [5]) was -12.8%; in [1] (setting [6]) it was -16.1%; in test [1] (setting [7]), -8.68%.
For the molecule `CC1(C)NC(=O)N(c2ccc([N+](=O)[O-])c(C(F)(F)F)c2)C1=O`, the Potency result with Es-2, in the test with HeLa, in the test on Hek293T, with JEG-3, in the test with OV90 and with PA-1 was “inactive” each time. Besides, the Potency result with SKOV3, in the test with Tov-21-G and in the test on Tov112D was “inactive” in each case.
In the case of `COCCCOc1ccnc(CS(=O)c2nc3ccccc3[nH]2)c1C` (stereo not given), the Potency result in the test with Es-2, in the test with HeLa, with Hek293T, in the test on JEG-3, with OV90 and in the test with PA-1 was “inactive” throughout. The Potency result in the test with SKOV3, with Tov-21-G and in the test with Tov112D was “inactive” each time.
For `N[C@@H](Cc1cc(I)c(Oc2cc(I)c(O)c(I)c2)c(I)c1)C(=O)O`, the Potency entry in the test on Es-2, in the test on HeLa, with Hek293T, in the test on JEG-3, in the test on OV90 and in the test on PA-1 was “inactive” in each case. For the same molecule, the Potency entry in the test with SKOV3, with Tov-21-G and in the test on Tov112D was “inactive” throughout. In addition, the figures for the activity, negative = cell killing in test [1] (setting [2]), in [1] (setting [3]) and in test [1] (setting [4]) were -5.58%, -1.99% and -6.06%, respectively.
For `NC(=O)Cc1cccc(C(=O)c2ccccc2)c1N`, the Potency entry with Es-2, in the test on HeLa, with Hek293T, in the test with JEG-3, in the test with OV90 and with PA-1 was “inactive” throughout. Also, the Potency entry in the test with SKOV3, with Tov-21-G and with Tov112D was “inactive” each time. For the same molecule, the activity, negative = cell killing was -10.2% in [1] (setting [2]), -28% in test [1] (setting [3]) and -24.8% in [1] (setting [4]).
As to `Oc1ccc(OCc2ccccc2)cc1`, the Potency entry with Es-2, in the test with HeLa, in the test with Hek293T, in the test with JEG-3, in the test with OV90 and with PA-1 was “inactive” each time. For the same molecule, the Potency entry in the test on SKOV3, with Tov-21-G and in the test on Tov112D was “inactive” in each case. Besides, the activity, negative = cell killing in test [1] (setting [5]) is 4.55%; in test [1] (setting [6]) it was -21.3%.
